Measurements published in PubChem BioAssay AID1159580 (chemical genetic matrix, 2015).
The whole screen tested about 5,500 compounds, of which about 2,000 (36%) were called active. About 18% were inconclusive and are not listed. Cut-off read from the data, not from the text of the source: active = normalized growth mostly below about 0.91 (no sharp cut-off); inconclusive = no clear call, values can overlap the other calls; inactive = mostly above about 0.92. This is one part of the list.

Assay: chemical genetic growth profiling, strain panel (AID 1159580);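 note: tested at 20 µM; growth read once vehicle control cultures reached saturation at 30 °C; 1 = growth at the plate median or of vehicle wells; lower values mean less growth of the strain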
Conditions: S. cerevisiae deletion strains, growth OD
[1] = locus YAL040C, strain CLN3, active compounds read low
[2] = locus YCL061C, strain MRC1 (second series), active compounds read low
[3] = locus YDR363W, strain ESC2, active compounds read low
[4] = locus YER002W, strain NOP16, active compounds read low
[5] = locus YMR263W, strain SAP30, active compounds read low
[6] = locus YMR307W, strain GAS1, active compounds read low
[7] = locus YNL175C, strain NOP13, active compounds read low
[8] = locus YNL197C, strain WHI3, active compounds read low
[9] = locus YNL224C, strain SQS1, active compounds read low
[10] = locus YOR083W, strain WHI5 (second series), active compounds read low

Measured: normalized growth

C[N+]1(C)C2CC(OC(=O)C(CO)c3ccccc3)CC1C1OC12 (configuration not stated)
inactive: locus YAL013W, strain DEP1, active compounds read low 1.03 | [1] 0.975 | [2] 0.995 | [3] 0.985 | [4] 0.997 | locus YGR229C, strain SMI1, active compounds read low 1.05 | [5] 1 | [6] 1.01 | locus YNL128W, strain TEP1, active compounds read low 0.992 | [7] 0.973 | [8] 0.982 | [9] 0.988 | locus YNL322C, strain KRE1, active compounds read low 1 | [10] 0.978 | locus YPL055C, strain LGE1, active compounds read low 1.02 | locus YPL241C, strain CIN2, active compounds read low 0.993

C[N+]1(C)C2CC(OC(=O)[C@H](CO)c3ccccc3)CC1C1OC12 (some centres not stated)
inactive: [1] 0.999 | [2] 1 | [3] 0.998 | [4] 0.981 | [5] 0.998 | [6] 0.946 | locus YNL153C, strain GIM3, active compounds read low 0.99 | [7] 0.996 | [8] 0.988 | [9] 0.994 | [10] 0.991
